# Experimental data taken from PubChem BioAssay (Tox21).
# A number with no mark means an inactive call. Records with an inconclusive call do not appear. Entries that show only a call come without a potency. Active and inactive are the calls of the source. Unless noted, calls follow the shape of the full dose curve.
# Columns and labels:
# [1] = target: KiSS-1 receptor (Homo sapiens) (UniProt Q969F8); assay: Human kisspeptin (KISS1R) small molecule agonists, calcium flux assay in KISS1R-HEK293 cells (AID 1920064; active = well fitted activation curve with a large enough effect in the repeat runs)
# Method in brief: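 After overnight (18 h) culture at 37 C/5% CO2, human KISS1R-HEK293 cells received calcium dye for 1 h, then test compound; emission at 540 nm (excitation 480 nm) was tracked for 3 min.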
# [2] = p53 small molecule agonists, cell-based qHTS assay with human liver microsomes (AID 1963577);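 also: p53 response element beta-lactamase reporter cells with liver microsomes plus NADPH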
# Method in brief: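 Reporter activation was measured by LiveBLAzer fluorescence intensity in p53RE-bla cells, which had been exposed to compounds for 16 h at 37 C alongside 0.5 mg/mL human liver microsomes and 0.5 mg/mL NADPH (final concentrations).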
# [3] = p53 small molecule agonists, cell-based qHTS assay with rat liver microsomes (AID 1963578)
# Method in brief: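 Compound in DMSO added to p53RE-bla cells 5 h post-plating; rat microsomes/NADPH 0.5 mg/mL final; 16 h, 37 C; LiveBLAzer 2 h RT.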
# [4] = p53 small molecule agonists, cell-based qHTS assay with human liver microsomes: qHTS cell viability counter screen (AID 1963579); also: nearly all actives have a fitted effect of over 45% in size; also: potency is read from the fitted curve at half-maximal effect
# Method in brief: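 HLM-supplemented (0.5 mg/mL final) and NADPH-supplemented (0.5 mg/mL final) p53RE-bla cultures, 4,000 cells per well, were dosed with compounds in DMSO for 16 h at 37 C; luminescent ATP detection (CellTiter-Glo, 30 min, room temperature) quantified surviving cells.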
# [5] = p53 small molecule agonists, cell-based qHTS assay with rat liver microsomes: qHTS cell viability counter screen (AID 1963580); also: nearly all actives have a fitted effect of over 45% in size
# Method in brief: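 Cytotoxicity counter screen: intracellular ATP measured by CellTiter-Glo luminescence in the same wells as the beta-lactamase reporter read, on HCT-116 p53RE-bla cells exposed 16 h at 37 C to compounds with rat liver microsomes and NADPH, each 0.5 mg/mL final.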
# [6] = p53 small molecule agonists, cell-based qHTS assay: qHTS cell viability counter screen (AID 1963581); also: nearly all actives have a fitted effect of over 45% in size
# Method in brief: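 qHTS counter screen: 16 h compound exposure at 37 C of p53RE-bla HCT-116 cells (4,000 per well, seeded 5 h prior), cell viability by ATP luminescence.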
# [7] = p53 small molecule agonists, cell-based qHTS assay (AID 1963582; active = well fitted activation curve with a large enough effect in the signal ratio in the repeat runs, not every such curve was filed as active; the % refers to the signal ratio)
# Method in brief: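 Measured: fluorescence from cleaved LiveBLAzer substrate. System: p53RE-bla cells, 16 h compound treatment at 37 C, 2 h substrate step at room temperature.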
# [8] = cAMP Responsive Elements (CRE) small molecule agonists, cell-based qHTS assay (AID 1963590)
# Method in brief: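 Test agents in DMSO were incubated 3 h at 37 C/5% CO2 with CRE-bla HEK 293T cells seeded 18 h earlier; LiveBLAzer B/G FRET substrate was added and read after 2 h at room temperature.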
# [9] = cAMP Responsive Elements (CRE) small molecule antagonists, cell-based qHTS assay (AID 1963591; active = well fitted inhibition curve with a large enough effect in the signal ratio in the repeat runs, not every such curve was filed as active; the % refers to the signal ratio)
# Method in brief: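 Reporter line CRE-bla HEK 293T in dialyzed-FBS DMEM; cells preincubated 18 h, treated 3 h with compound plus NKH477 (0.25 uM final); LiveBLAzer FRET, 2 h RT.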
# [10] = target: Beta-2 adrenergic receptor (Homo sapiens) (UniProt P07550); assay: Adrenergic beta2 receptor (ADRB2) small molecule antagonists, cell-based qHTS assay (AID 1963592); also: nearly all actives have a fitted effect of over 50% in size; also: potency is read from the fitted curve at half-maximal effect; as to activity change, negative = inhibition: series mostly up to about 92 µM
# Method in brief: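 Assay format: CHO-ADRB2 cells, 18-20hr seeding at 37C/5% CO2, then compound plus 1nM isoproterenol agonist mix for 0.5hr RT. Homogeneous time-resolved fluorescence cAMP detection after 1hr, expressed as 665/615 nm ratio.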
# [11] = target: Beta-2 adrenergic receptor (Homo sapiens) (UniProt P07550); assay: Adrenergic beta2 receptor (ADRB2) small molecule agonists, cell-based qHTS assay (AID 1963593);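 also: CHO cells stably overexpressing human ADRB2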
# Method in brief: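 CHO cells stably over-expressing ADRB2 were plated overnight at 37C, then dosed with compounds plus a stimulation mix containing 100uM IBMX and 25uM Ro-20-1724 for 0.5hr at room temperature. cAMP was measured by HTRF competition, 1hr.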
# [12] = target: D(2) dopamine receptor (Homo sapiens) (UniProt P14416); assay: Dopamine D2 receptor (DRD2) small molecule agonists, cell-based qHTS assay (AID 1963594); also: nearly all actives have a fitted effect of over 35% in size; also: potency is read from the fitted curve at half-maximal effect
# Method in brief: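 HEK293 cells stably expressing human DRD2, pre-treated with PDE inhibitor Ro20-1724 (0.1 mM final) and compound 10 min at room temperature, then stimulated with NKH477 (200nM […]) for 30 min. cAMP read by HTRF (665/620 nm).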
# [13] = target: D(2) dopamine receptor (Homo sapiens) (UniProt P14416); assay: Dopamine D2 receptor (DRD2) small molecule antagonists, cell-based qHTS assay (AID 1963595; active = well fitted inhibition curve with a large enough effect in the signal ratio in the repeat runs, with a control signal flat; the % refers to the signal ratio)
# Method in brief: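 Human DRD2 antagonist qHTS measuring cAMP by HTRF. The cells are exposed to compound for 10 min, then to NKH477 (200 nM) and quinpirole (12 nM) for 30 min at RT, with Ro20-1724 (0.1 mM) present throughout.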
# [14] = target: Gonadotropin-releasing hormone receptor (Homo sapiens) (UniProt P30968); assay: Human gonadotropin-releasing hormone receptor (GnRHR) small molecule agonists, calcium flux assay in GnRHR-HEK293 cells (AID 1920063); also: nearly all actives have a fitted effect of over 35% in size
# Method in brief: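 Stable human GnRHR HEK293 line. 18 h plating, then calcium dye for 1 h at 37 C. Agonist-mode compound addition from DMSO stocks; fluorescence monitored 3 min.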
# [15] = G protein-coupled receptor (GPCR) small molecule agonists, calcium flux assay: HEK293 wild type cell line counter screen (AID 1920065)
# Method in brief: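 Following 18 h incubation at 37 C/5% CO2, plates got calcium dye for 1 h; compounds, ATP or DMSO were then pinned in and fluorescence followed kinetically (480/540 nm).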
# [16] = target: 5-hydroxytryptamine receptor 2A (Homo sapiens) (UniProt P28223); assay: 5-hydroxytryptamine receptor 2A (HTR2A) small molecule antagonists, cell-based qHTS assay (AID 1963586); also: nearly all actives have a fitted effect of over 45% in size
# Method in brief: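 CHO cells stably expressing human HTR2A were plated for 18 h at 37 C, then loaded with calcium dye for 1 h. Compounds were preincubated 5 min at room temperature before DOI (4 nM solution) was added. Kinetic fluorescence was read for 3 min.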
# [17] = target: Muscarinic acetylcholine receptor M1 (Homo sapiens) (UniProt P11229); assay: Cholinergic receptor muscarinic 1 (CHRM1) small molecule antagonists, cell-based qHTS assay (AID 1963588); also: nearly all actives have a fitted effect of over 40% in size
# Method in brief: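 Compounds were tested at 15 concentrations in three independent runs. Dye-loaded CHRM1-CHO cells were exposed 5 min at room temperature before stimulation by acetylcholine added at 50nM. Intracellular calcium was read kinetically on FDSS for 3 min.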
# [18] = target: Muscarinic acetylcholine receptor M1 (Homo sapiens) (UniProt P11229); assay: Cholinergic receptor muscarinic 1 (CHRM1) small molecule agonists, cell-based qHTS assay (AID 1963589); also: nearly all actives have a fitted effect of over 35% in size
# Method in brief: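 Kinetic fluorescence (1 s intervals) of calcium-sensitive dye in human M1 CHO cells after compound addition; cells pre-incubated 18 h at 37 C/5% CO2 and dye-loaded 1 h.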
# [19] = Nuclear factor erythroid 2-related factor 2/antioxidant responsive element (Nrf2/ARE) small molecule agonists: luciferase reporter gene qHTS assay in human keratinocytes (AID 1919969); also: nearly all actives have a fitted effect of over 35% in size; also: potency is read from the fitted curve at half-maximal effect
# [20] = target: 5-hydroxytryptamine receptor 2A (Homo sapiens) (UniProt P28223); assay: 5-hydroxytryptamine receptor 2A (HTR2A) small molecule agonists, cell-based qHTS assay (AID 1963587); also: nearly all actives have a fitted effect of over 30% in size
# Method in brief: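 CHO cells stably expressing human HTR2A, plated 18 h, loaded with calcium dye 1 h at 37 C. Agonist mode: compounds added and intracellular calcium fluorescence recorded kinetically for 2 min at 1 sec intervals.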
# Sequence of Gonadotropin-releasing hormone receptor (Homo sapiens) (P30968 whole entry, looked up): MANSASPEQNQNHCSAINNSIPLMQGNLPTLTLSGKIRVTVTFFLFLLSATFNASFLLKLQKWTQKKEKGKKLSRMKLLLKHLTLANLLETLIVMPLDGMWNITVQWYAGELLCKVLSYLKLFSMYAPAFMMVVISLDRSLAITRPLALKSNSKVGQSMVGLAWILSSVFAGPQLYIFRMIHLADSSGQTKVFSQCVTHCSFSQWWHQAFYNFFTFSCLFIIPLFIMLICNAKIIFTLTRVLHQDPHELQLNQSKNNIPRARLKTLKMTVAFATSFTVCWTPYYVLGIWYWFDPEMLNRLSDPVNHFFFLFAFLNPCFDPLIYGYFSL
# Sequence of Beta-2 adrenergic receptor (Homo sapiens) (P07550 whole entry, looked up): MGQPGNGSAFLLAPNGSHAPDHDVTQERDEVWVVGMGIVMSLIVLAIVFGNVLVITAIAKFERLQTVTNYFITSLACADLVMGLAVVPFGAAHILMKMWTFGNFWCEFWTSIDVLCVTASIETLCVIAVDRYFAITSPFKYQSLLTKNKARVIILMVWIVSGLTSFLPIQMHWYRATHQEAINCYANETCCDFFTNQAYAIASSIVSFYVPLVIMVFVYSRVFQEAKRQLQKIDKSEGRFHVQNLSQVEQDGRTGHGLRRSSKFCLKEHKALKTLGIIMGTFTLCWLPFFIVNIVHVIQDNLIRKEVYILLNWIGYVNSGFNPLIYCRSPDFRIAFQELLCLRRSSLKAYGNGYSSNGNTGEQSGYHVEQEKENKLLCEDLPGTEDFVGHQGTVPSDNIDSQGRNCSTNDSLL
# Sequence of 5-hydroxytryptamine receptor 2A (Homo sapiens) (P28223 whole entry, looked up): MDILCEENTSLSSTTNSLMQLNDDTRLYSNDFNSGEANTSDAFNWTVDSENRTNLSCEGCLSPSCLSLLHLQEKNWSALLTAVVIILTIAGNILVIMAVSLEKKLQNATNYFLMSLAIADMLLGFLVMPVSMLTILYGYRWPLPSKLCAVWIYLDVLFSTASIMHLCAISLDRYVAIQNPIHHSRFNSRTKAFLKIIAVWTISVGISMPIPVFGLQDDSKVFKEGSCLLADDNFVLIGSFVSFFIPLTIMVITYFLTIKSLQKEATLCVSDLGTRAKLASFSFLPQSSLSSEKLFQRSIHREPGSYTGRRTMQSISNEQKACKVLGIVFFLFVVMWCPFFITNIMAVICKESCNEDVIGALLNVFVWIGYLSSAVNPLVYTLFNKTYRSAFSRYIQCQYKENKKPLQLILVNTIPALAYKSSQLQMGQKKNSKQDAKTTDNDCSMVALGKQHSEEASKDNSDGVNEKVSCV
# Sequence of Muscarinic acetylcholine receptor M1 (Homo sapiens) (P11229 whole entry, looked up): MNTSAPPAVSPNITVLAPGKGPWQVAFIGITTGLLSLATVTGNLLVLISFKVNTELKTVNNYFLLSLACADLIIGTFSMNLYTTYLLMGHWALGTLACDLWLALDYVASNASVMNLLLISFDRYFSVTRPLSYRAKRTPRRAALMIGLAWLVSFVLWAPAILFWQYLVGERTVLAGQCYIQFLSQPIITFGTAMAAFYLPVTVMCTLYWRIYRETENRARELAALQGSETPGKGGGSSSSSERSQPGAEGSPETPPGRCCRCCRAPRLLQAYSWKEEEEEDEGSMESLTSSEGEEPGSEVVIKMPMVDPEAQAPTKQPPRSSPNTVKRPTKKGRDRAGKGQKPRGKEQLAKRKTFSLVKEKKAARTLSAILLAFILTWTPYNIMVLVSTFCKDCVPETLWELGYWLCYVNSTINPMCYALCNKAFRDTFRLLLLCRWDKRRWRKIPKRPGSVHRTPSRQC
# Sequence of KiSS-1 receptor (Homo sapiens) (Q969F8 whole entry, looked up): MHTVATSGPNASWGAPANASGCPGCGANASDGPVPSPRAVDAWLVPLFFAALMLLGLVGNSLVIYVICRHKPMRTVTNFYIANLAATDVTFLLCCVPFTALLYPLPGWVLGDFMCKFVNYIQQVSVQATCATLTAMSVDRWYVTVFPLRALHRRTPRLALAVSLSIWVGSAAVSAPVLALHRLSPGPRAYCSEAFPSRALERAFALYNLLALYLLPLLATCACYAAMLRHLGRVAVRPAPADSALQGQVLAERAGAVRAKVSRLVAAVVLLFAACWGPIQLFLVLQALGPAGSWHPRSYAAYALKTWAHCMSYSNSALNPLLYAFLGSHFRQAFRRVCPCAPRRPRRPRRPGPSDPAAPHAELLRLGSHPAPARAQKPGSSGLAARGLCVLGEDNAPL
# Sequence of D(2) dopamine receptor (Homo sapiens) (P14416 whole entry, looked up): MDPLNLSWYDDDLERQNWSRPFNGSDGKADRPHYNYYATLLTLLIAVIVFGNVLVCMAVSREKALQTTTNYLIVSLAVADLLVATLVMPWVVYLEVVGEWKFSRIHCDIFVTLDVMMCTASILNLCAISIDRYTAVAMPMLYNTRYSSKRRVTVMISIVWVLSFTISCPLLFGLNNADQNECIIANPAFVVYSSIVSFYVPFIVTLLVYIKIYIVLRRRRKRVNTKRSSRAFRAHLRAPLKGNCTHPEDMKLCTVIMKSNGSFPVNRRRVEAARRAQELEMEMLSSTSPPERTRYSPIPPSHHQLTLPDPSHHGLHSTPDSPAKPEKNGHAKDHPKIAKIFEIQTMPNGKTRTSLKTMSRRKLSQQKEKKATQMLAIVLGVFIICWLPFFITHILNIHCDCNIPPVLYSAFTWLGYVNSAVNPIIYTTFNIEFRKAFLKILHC
structure (smiles),measurement,setting,value
O=C(Oc1ccccc1C(=O)O)c1ccccc1O,outcome,[1],inactive
same,Potency,[2],inactive
same,Potency,[3],inactive
same,Potency,[4],inactive
same,Potency,[5],inactive
same,Potency,[6],inactive
same,Potency,[7],inactive
same,Potency,[8],inactive
same,Potency,[9],inactive
same,Potency,[10],inactive
same,Potency,[11],inactive
same,Potency,[12],inactive
same,Potency,[13],inactive
COc1cc2nc(N3CCN(C(=O)c4ccco4)CC3)nc(N)c2cc1OC,activity change,[14],"-0.192% [at 11.8 µM, active compounds read high]"
same,activation,[1],1.31% [at 15.8 µM]
same,activation,[2],-0.142% [at 13.5 µM]
same,activation,[3],0.86% [at 13.6 µM]
same,Potency,[4],0.972 µM (active)
same,"activity change, negative = cytotoxicity",[5],0.442% [at 13.5 µM]
same,"activity change, negative = cytotoxicity",[6],24.1% [at 13.5 µM]
same,activation,[8],-0.578% [at 19 µM]
same,"activity change, negative = inhibition",[9],4.27% [at 18.9 µM]
same,Potency,[10],14.6 µM (active)
same,activation,[12],10.2% [at 19 µM]
same,"activity change, negative = inhibition",[13],1.94% [at 18.9 µM]
CCC1(C)NC(=O)NC1=O (centres undefined),Potency,[14],inactive
same,outcome,[1],inactive
same,outcome,[15],inactive
same,Potency,[4],inactive
same,Potency,[5],inactive
same,Potency,[6],inactive
same,Potency,[7],inactive
same,Potency,[16],inactive
same,Potency,[17],inactive
same,Potency,[18],inactive
same,Potency,[8],inactive
same,Potency,[9],inactive
same,Potency,[10],inactive
same,Potency,[12],inactive
same,Potency,[13],inactive
CCN1CC(CCN2CCOCC2)C(c2ccccc2)(c2ccccc2)C1=O (centres undefined),Potency,[14],inactive
same,outcome,[1],inactive
same,Potency,[2],inactive
same,Potency,[3],inactive
same,Potency,[4],inactive
same,Potency,[5],inactive
same,Potency,[7],inactive
same,Potency,[8],inactive
same,Potency,[9],inactive
same,Potency,[10],inactive
same,Potency,[11],inactive
same,Potency,[12],inactive
CCCCNc1ccc(C(=O)OCCN(C)C)cc1,Potency,[19],inactive
same,Potency,[14],inactive
same,outcome,[1],inactive
same,outcome,[15],inactive
same,Potency,[2],inactive
same,Potency,[3],inactive
same,Potency,[4],inactive
same,Potency,[5],inactive
same,Potency,[6],inactive
same,Potency,[7],inactive
same,Potency,[8],inactive
same,Potency,[9],inactive
same,Potency,[10],inactive
same,Potency,[11],inactive
same,Potency,[12],inactive
same,Potency,[13],inactive
O=C1c2ccccc2S(=O)(=O)N1CCCCN1CCN(c2ncccn2)CC1,Potency,[19],inactive
same,Potency,[14],inactive
same,outcome,[1],inactive
same,outcome,[15],inactive
same,Potency,[2],inactive
same,Potency,[3],inactive
same,Potency,[4],inactive
same,Potency,[5],inactive
same,Potency,[6],inactive
same,Potency,[7],inactive
same,Potency,[20],inactive
same,Potency,[17],inactive
same,Potency,[9],inactive
same,Potency,[10],inactive
same,Potency,[12],2.76 µM (active)
same,Potency,[13],inactive
C/C=C/C=C/COC(=O)C(C)C,Potency,[19],68.6 µM (active)
same,Potency,[14],inactive
same,outcome,[1],inactive
same,outcome,[15],inactive
same,Potency,[2],inactive
same,Potency,[3],inactive
same,Potency,[4],inactive
same,Potency,[5],inactive
same,Potency,[6],inactive
same,Potency,[7],inactive
same,Potency,[16],inactive
same,Potency,[20],inactive
same,Potency,[17],inactive
same,Potency,[18],inactive
same,Potency,[10],inactive
same,Potency,[11],inactive
same,Potency,[12],inactive
same,Potency,[13],inactive
OCCC(F)(F)C(F)(F)C(F)(F)C(F)(F)C(F)(F)C(F)(F)C(F)(F)C(F)(F)F,Potency,[19],inactive
same,Potency,[14],inactive
same,outcome,[1],inactive
same,outcome,[15],inactive
same,Potency,[2],inactive
same,Potency,[3],inactive
same,Potency,[4],inactive
same,Potency,[5],inactive
same,Potency,[6],inactive
same,Potency,[7],inactive
same,Potency,[16],inactive
same,Potency,[20],inactive
same,Potency,[18],inactive
same,Potency,[8],inactive
same,Potency,[9],inactive
same,Potency,[10],inactive
same,Potency,[13],inactive
